From PubChem BioAssay come the findings set out here.

One assay has as its target Albumin (Bos taurus) (UniProt P02769). Nature of the assay: bovine serum albumin binders on microarray, profiling panel, artefact control for SMM control protein annotation, biochemical, small-molecule microarray, Alexa647 label, 635/667 nm fluorescence (AID 1118).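 Further: score merges 667 nm emission intensity and signal-to-noise per printed compound spot.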 As to conditions: BSA-A647 binding, fluorescence 635 nm, higher = more signal.
Assay [1] in a line: small-molecule microarray binders of probe aXIP, primary screen, biochemical, NeuroSMM set, 635/667 nm fluorescence (AID 1119).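 Further: probe is the protein aXip251-270 applied at 1 µg/mL to compound-printed slides; binding of probe to printed compounds measured as 667 nm fluorescence plus signal to noise.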 As to conditions: higher = more signal, called active from +8 up or from −8 down.
Assay [2] in a line: small-molecule binders of probe aNOTCH3, primary screen, biochemical, small-molecule microarray, 635/667 nm fluorescence (AID 1120).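 Further: probe is a biotin-tagged antibody raised against NOTCH3 rather than NOTCH3 protein; score merges spot fluorescence near 667 nm with spot signal to noise.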 The note with it: higher = more signal.
The nature of assay [3]: small-molecule binders of probe aNOTCH2, primary screen, biochemical, small-molecule microarray, 635/667 nm fluorescence (AID 1121).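 Further: score merges feature fluorescence read at 667 nm with its signal to noise.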 The note with it: higher = more signal.
Assay [4] concerns the target Carbonic anhydrase 2 (Homo sapiens) (UniProt P00918). Kind of assay: CAII small-molecule binders, profiling panel, biochemical, small-molecule microarray, Alexa647-labelled CAII (AID 1122). As to conditions: CAII-A647 binding fluorescence, higher = more signal.
A short description of assay [5]: COS7 lysate on small-molecule microarray, probe aHis, 635 nm (AID 1123).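 Further: z-score combines 667nm fluorescence intensity with signal-to-noise per printed compound spot.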 As to conditions: COS7 cell lysate, fluorescence, higher = more signal.
The nature of assay [6]: compound binding in COS7 lysate, probe aLAP1, primary screen, cell lysate, small-molecule microarray (AID 1124).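 Further: lysate comes from COS7 cells expressing LAP1 and is applied at 0.3 µg/mL; score merges spot fluorescence near 667 nm with signal-to-noise over triplicate slides.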 The note with it: probe aLAP1, fluorescence, higher = more signal.
Another assay has as its system Sam68 (KHDRBS1). Kind of assay: Sam68 small-molecule binders, primary screen, biochemical, small-molecule microarray, 635 nm fluorescence (AID 1125).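 Further: score merges 667 nm channel intensity with signal to noise over triplicate slides.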 As to conditions: small-molecule microarray binding, higher = more signal.
Assay [7] deals with Chordin-like protein 2 (CHRDL2). Kind of assay: CHRDL2 small-molecule binders, primary screen, biochemical, small-molecule microarray, 635 nm fluorescence (AID 1126).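 Further: printed compound slides probed with Chrdl2 protein at 4 µg/mL for 1 h at 4 C; score merges 667 nm emission intensity with signal to noise over three replicate slides.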 The note with it: small-molecule microarray binding, fluorescence 635 nm; higher = more signal.
For assay [8], the target named is Concanavalin-A (Canavalia ensiformis) (UniProt P02866). Kind of assay: ConA small-molecule binders, primary screen, artefact control for SMM control protein annotation, biochemical, small-molecule microarray, Alexa647 label, 635 nm (AID 1127).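 Further: z combines 667 nm emission intensity with signal-to-noise across three replicate slides.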 As to conditions: ConA-A647 binding fluorescence, higher = more signal.
A short description of assay [9]: anti-His antibody binders, primary screen, artefact control for SMM control protein annotation, biochemical, small-molecule microarray, 635 nm fluorescence (AID 1128).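 Further: score merges feature fluorescence with signal-to-noise for each printed compound spot.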 The note with it: anti-His Alexa647 antibody binding, higher = more signal.
Assay [10] relates to Human papillomavirus type 1a E7 protein (residues 1-88). Kind of assay: HPV1a E7 small-molecule binders, primary screen, biochemical, small-molecule microarray, residues 1-88, 635 nm (AID 1129). As to conditions: small-molecule microarray binding, fluorescence 635 nm; higher = more signal.
For assay [11], the target named is Focal adhesion kinase 1 (Homo sapiens) (UniProt Q05397). Kind of assay: small-molecule microarray binders of FAK, primary screen, biochemical, 635/667 nm fluorescence, BSA, DTT (AID 1130).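 Further: composite of spot emission at 667 nm and signal to noise over triplicate slides.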 The note with it: PTK2 binding, 635 nm fluorescence, higher = more signal.
Assay [12] deals with Fibrinogen (Alexa647-labelled). Kind of assay: fibrinogen binders on compound microarrays, profiling panel, artefact control for SMM control-protein annotation, biochemical, small-molecule microarray, 635/667 nm fluorescence (AID 1131).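 Further: z-score merges 667 nm fluorescence with per-spot signal-to-noise over triplicate slides.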 The note with it: fibrinogen-A647 binding fluorescence, higher = more signal.
Assay [13] concerns the target Follistatin (Homo sapiens) (UniProt P19883). Nature of the assay: follistatin binders on small-molecule microarrays, primary screen, biochemical, small-molecule microarray, 635/667 nm fluorescence (AID 1132). The note with it: FST binding, 635 nm fluorescence, higher = more signal.
Assay [14] deals with Fibroblast growth factor 2 (Homo sapiens) (UniProt P09038). Nature of the assay: FGF2 binders on small-molecule microarrays, primary screen, biochemical, small-molecule microarray, 635/667 nm fluorescence (AID 1133). As to conditions: small-molecule microarray binding, FGF2, fluorescence 635/667; higher = more signal.
Assay [15] can be described thus: mitochondrial membrane potential change in A549 cells, profiling panel, cell-based, JC-1 fluorescence, basal, 24 h, 100 nL (AID 1138).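 Further: A549 lung adenocarcinoma cells under basal conditions with no added stimulus; test concentration not given here.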 As to conditions: higher = more signal.
The next assay concerns Lefty1. Nature of the assay: Lefty1 binders on small-molecule microarrays, primary screen, biochemical, small-molecule microarray, 635/667 nm fluorescence (AID 1139). The note with it: small-molecule microarray binding, fluorescence 635/667; higher = more signal.
For assay [16], the system named is wheat germ agglutinin (Triticum aestivum), Alexa647-labelled. Kind of assay: wheat germ agglutinin binders on compound microarrays, profiling panel, artefact control for SMM control-protein annotation, biochemical, small-molecule microarray, 635/667 nm fluorescence (AID 1140).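 Further: score merges 667 nm feature emission with signal to noise over triplicate slides.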 As to conditions: WGA-A647 binding, 635 nm fluorescence, higher = more signal.
For assay [17], the target named is Luciferin 4-monooxygenase (Photinus pyralis) (UniProt P08659). Kind of assay: firefly luciferase enzyme inhibitors, primary screen, biochemical, luminescence, purified enzyme, 2006 set (AID 1141).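 Further: cell-free assay with purified firefly luciferase at 100 ng per well in PBS; test concentration not given here.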 The note with it: SteadyGlo luminescence, 30 min, higher = more signal, called active from +8 up or from −8 down.

Calls of active or inactive are those of the source.

Fibroblast growth factor 2 (Homo sapiens), sequence (P09038 whole entry, looked up): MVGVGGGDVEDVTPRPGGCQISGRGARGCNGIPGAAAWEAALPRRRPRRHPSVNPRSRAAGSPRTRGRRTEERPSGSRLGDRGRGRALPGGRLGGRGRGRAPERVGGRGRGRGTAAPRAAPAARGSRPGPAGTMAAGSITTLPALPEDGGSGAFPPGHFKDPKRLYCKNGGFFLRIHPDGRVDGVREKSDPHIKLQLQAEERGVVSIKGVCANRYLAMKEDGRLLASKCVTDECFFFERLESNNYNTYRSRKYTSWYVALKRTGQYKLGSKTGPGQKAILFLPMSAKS
Focal adhesion kinase 1 (Homo sapiens), sequence (Q05397 whole entry, looked up): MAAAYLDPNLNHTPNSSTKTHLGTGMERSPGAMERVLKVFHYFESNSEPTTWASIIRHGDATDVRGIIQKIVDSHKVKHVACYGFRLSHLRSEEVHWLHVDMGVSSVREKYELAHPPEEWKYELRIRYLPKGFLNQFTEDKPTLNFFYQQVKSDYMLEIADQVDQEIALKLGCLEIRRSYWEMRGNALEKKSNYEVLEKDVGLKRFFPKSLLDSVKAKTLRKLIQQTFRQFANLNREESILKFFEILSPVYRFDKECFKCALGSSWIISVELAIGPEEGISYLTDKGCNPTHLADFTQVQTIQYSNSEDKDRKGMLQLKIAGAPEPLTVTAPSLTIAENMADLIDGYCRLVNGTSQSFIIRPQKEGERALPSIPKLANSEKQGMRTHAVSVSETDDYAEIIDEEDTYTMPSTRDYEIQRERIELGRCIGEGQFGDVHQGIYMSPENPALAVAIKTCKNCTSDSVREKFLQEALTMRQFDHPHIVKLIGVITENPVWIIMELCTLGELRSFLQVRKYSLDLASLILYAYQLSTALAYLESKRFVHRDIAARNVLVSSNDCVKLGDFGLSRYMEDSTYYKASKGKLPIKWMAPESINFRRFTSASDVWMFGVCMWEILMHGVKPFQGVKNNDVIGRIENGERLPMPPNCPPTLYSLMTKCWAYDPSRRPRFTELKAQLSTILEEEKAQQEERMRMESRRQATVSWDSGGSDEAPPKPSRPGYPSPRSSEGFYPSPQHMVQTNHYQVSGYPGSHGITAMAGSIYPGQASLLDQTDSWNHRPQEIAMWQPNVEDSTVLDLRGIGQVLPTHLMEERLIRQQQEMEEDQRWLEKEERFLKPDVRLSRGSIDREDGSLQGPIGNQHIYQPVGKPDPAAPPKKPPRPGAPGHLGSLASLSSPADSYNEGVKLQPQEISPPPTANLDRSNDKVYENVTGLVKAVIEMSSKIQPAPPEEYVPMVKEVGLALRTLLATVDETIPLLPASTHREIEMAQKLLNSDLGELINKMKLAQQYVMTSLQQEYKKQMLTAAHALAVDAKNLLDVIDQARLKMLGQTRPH
Concanavalin-A (Canavalia ensiformis), sequence (P02866 whole entry, looked up): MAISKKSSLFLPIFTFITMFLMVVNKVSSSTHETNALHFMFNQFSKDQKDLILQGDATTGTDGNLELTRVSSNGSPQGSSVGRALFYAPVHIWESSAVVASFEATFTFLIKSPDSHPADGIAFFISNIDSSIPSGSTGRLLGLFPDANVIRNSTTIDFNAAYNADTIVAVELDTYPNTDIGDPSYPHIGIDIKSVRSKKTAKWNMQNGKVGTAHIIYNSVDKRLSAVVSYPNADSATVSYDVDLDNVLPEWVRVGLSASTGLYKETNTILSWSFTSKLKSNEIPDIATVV
Follistatin (Homo sapiens), sequence (P19883 whole entry, looked up): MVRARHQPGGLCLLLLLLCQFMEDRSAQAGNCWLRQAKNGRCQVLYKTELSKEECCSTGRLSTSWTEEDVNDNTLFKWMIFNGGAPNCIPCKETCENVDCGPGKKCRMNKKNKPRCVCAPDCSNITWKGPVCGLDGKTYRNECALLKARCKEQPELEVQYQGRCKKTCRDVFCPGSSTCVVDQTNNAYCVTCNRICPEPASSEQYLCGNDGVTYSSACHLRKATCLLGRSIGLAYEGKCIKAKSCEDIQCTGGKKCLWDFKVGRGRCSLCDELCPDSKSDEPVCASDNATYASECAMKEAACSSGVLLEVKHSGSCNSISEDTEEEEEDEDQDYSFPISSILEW
Albumin (Bos taurus), sequence (P02769 whole entry, looked up): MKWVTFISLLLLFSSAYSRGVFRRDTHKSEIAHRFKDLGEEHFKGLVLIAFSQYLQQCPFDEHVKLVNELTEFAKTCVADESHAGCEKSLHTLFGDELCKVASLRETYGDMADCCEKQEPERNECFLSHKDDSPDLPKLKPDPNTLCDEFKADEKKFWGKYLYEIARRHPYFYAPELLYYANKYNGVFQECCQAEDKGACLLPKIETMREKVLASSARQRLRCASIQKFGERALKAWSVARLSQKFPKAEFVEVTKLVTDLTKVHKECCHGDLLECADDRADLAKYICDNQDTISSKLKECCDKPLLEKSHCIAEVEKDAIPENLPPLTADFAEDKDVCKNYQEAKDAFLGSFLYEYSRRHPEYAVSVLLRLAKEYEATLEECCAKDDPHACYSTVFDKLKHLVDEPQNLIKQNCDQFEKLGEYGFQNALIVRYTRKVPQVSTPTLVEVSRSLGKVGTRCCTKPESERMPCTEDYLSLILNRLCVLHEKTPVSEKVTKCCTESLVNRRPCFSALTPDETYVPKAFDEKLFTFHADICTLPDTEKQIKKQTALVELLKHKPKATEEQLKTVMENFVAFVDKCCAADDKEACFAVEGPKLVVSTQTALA
Luciferin 4-monooxygenase (Photinus pyralis), sequence (P08659 whole entry, looked up): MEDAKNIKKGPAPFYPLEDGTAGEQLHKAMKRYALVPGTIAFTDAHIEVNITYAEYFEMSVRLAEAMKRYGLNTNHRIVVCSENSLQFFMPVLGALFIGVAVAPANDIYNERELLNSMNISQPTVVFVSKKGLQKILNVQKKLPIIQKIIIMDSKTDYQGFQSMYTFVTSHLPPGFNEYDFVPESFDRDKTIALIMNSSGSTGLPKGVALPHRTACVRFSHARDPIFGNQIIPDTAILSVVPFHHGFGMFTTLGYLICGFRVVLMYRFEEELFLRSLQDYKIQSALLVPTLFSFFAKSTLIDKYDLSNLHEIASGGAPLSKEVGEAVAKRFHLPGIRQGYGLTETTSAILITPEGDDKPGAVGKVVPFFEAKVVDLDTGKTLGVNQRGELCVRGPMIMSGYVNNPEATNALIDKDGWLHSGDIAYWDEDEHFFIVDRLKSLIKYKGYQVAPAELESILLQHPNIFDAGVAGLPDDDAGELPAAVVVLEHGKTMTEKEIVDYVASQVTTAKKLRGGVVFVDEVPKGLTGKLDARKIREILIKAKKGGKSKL

As for `CCOC(=O)C[C@H]1[C@H](OC(=O)c2ccccc2-c2ccccc2)[C@@H](NC(=O)c2ccc3ccccc3c2)c2cc(OCCCO)ccc2N1C(=O)c1ccccc1`, the composite z-score with Albumin (Bos taurus) is 0.5; in assay [2], 0.138; in assay [3], -0.206; in assay [4] it was 0.355; in assay [5] it was 0.462; in [6], -0.0843. Moreover, the composite z-score in the assay with Sam68 (KHDRBS1) came to 0.735; in assay [7], 0.578; in assay [8] it was 0.215; in [9], 1.49; in assay [10], 0.844; in assay [11], 0.288. The composite z-score in assay [12] was 0.609; in [13], 0.91; in [14] it was 1.08; in the assay on Lefty1, 0.868; in assay [16], -0.0223. In addition, the composite Z-score in [1] was -0.0287 (inactive). The z-score is 1.04 in assay [15] and -0.124 (inactive) in assay [17].

For `OCCCC1=CC(c2ccc(CN3CCCC3)cc2)N(Cc2cc3c(cc2Br)OCO3)CC1` (stereo not given), the composite z-score with Albumin (Bos taurus) was -0.715; in assay [2] it was 0.0833; in assay [3], -0.0467; in assay [4], 0.0435; in [5], -0.437; in assay [6] it was 0.597. Further, the composite z-score was -0.063 with Sam68 (KHDRBS1); 0.901 in assay [7]; 0.22 in [8]; 0.448 in [9]; 0.049 in [10]; 0.172 in assay [11]. In addition, the composite z-score in [12] is 0.65; in [13], 1.07; in assay [14] it was 0.262; with Lefty1, 0.695; in assay [16], 0.266. Besides, the composite Z-score in assay [1] was -0.888 (inactive). In addition, the z-score was 0.157 in assay [15] and 0.391 (inactive) in assay [17].

`C=CC[C@]1(C(=O)N2CCCCC2)N=C(c2ccc(OCCCO)cc2)O[C@H]1c1ccccc1CN=[N+]=[N-]`: the composite z-score with Albumin (Bos taurus) is 0.472; in assay [2] it was 0.405; in assay [3] it was -0.147; in assay [4], 0.69; in [5], 2.31; in [6] it was 0.817. The composite z-score in the assay with Sam68 (KHDRBS1) is 1.3; in [7] it was -0.406; in assay [8], 1.1; in [9] it was 1.33; in assay [10], 1.24; in assay [11], 0.293. For the same compound, the composite z-score in [12] came to 1.01; in assay [13], 1.29; in assay [14] it was 0.524; in the assay with Lefty1 it was 0.228; in assay [16] it was 0.657. For the same compound, the composite Z-score in assay [1] was 0.256 (inactive). For the same compound, the values for the z-score in [15] and in assay [17] were 1.29 and 0.498 (inactive), respectively.

`CCOC(=O)C[C@H]1[C@H](OC(=O)c2ccc(C(=O)c3ccccc3)cc2)[C@@H](NC(=O)c2ccc3ccccc3n2)c2cc(OCCCO)ccc2N1C(=O)Cc1ccc(OC)cc1`: the composite z-score in the assay with Albumin (Bos taurus) is 0.567; in [2], 0.0779; in assay [3], -0.153; in assay [4] it was -0.175; in [5], 0.759; in [6], -0.263. Also, the composite z-score in the assay with Sam68 (KHDRBS1) is 0.627; in assay [7], -0.384; in assay [8] it was 0.93; in [9], -0.249; in assay [10], 0.656; in assay [11], 0.0555. Moreover, the composite z-score in [12] was 0.692; in assay [13], 0.259; in [14] it was 0.52; in the assay on Lefty1 it was 0.208; in [16] it was 0.207. Besides, in assay [1], the composite Z-score is -0.201 (inactive). Moreover, the z-score in assay [15] was -0.44; in assay [17] it was 0.541 (inactive).

Turning to `Oc1ccc2cc[n+](Cc3cc4c(cc3Br)OCO4)cc2c1`, the composite z-score in the assay with Albumin (Bos taurus) is -1.19; in [2], -0.333; in assay [3] it was -0.108; in [4] it was 0.908; in assay [5] it was -0.129; in assay [6], -0.127. Moreover, the composite z-score is -0.538 with Sam68 (KHDRBS1); -0.496 in assay [7]; -0.985 in [8]; -0.706 in assay [9]; -1.93 in assay [10]; -0.947 in assay [11]. In addition, the composite z-score is -1.38 in assay [12]; -0.145 in [13]; -0.387 in assay [14]; -1.15 in the assay with Lefty1; 0.136 in assay [16]. The composite Z-score in [1] is -0.399 (inactive). Moreover, the z-score in assay [15] is 0.938; in assay [17], -1.13 (inactive).

Regarding `COCC(=C=CC[C@H](O)c1ccccc1OCCO)C[C@H](O)c1ccccn1`, the composite z-score in the assay with Albumin (Bos taurus) was 0.519; in assay [2], -0.116; in assay [3] it was -0.0984; in [4] it was 0.426; in assay [5] it was -0.0733; in [6], -0.144. For the same compound, the composite z-score in the assay on Sam68 (KHDRBS1) is 0.544; in assay [7] it was -0.123; in assay [8], 0.215; in assay [9], 0.247; in assay [10], 0.128; in [11] it was -0.17. Besides, the composite z-score was -0.473 in assay [12]; 1.02 in [13]; 0.262 in [14]; 0.426 in the assay with Lefty1; -0.0118 in assay [16]. The composite Z-score in assay [1] is 0.2 (inactive). The z-score in assay [15] is 1.5; in assay [17], -1.02 (inactive).
